The source holds several records for some structures; these can differ, active in one and inactive in another. Active and inactive are the calls of the source. The calls were made as follows: active = hit-call score of the fitted dose curve at least 0.9, where 1 is the maximum; inactive = score below 0.9.

Read-out in test [1]: Urokinase-type plasminogen activator receptor (uPAR), PLAUR (gene 5329)
Put plainly: BSK_4H_uPAR: BioMAP Diversity Plus: 4H Assay for Urokinase-type plasminogen activator receptor (uPAR) Biomarker Activity (AID 2283030). Conditions: primary human endothelial cells (HUVEC); actives raise or lower the signal. Put shortly: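 HUVEC, 24 h post-dose; uPAR by ELISA; bidirectional fit vs DMSO baseline.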

Read-out in test [2]: Vascular endothelial growth factor receptor 2 (Homo sapiens) (UniProt P35968)
Put plainly: BSK_4H_VEGFRII: BioMAP Diversity Plus: 4H Assay for Vascular endothelial growth factor receptor 2 (VEGFR2) Biomarker Activity (AID 2283031).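 As to AC50: cell-surface VEGFR2 protein level quantified by ELISA.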 Conditions: primary human endothelial cells (HUVEC); actives raise or lower the signal. The essentials:
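HUVEC (human primary), 4H system; 24 h post-dose; VEGFRII by ELISA; bidirectional curve fit vs DMSO baseline; gain or loss of signal scored.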

Read-out in test [3]: Human Leukocyte Antigen - DR isotype (HLADR), HLA-DRA (gene 3122)
Put plainly: BSK_BE3C_HLADR: BioMAP Diversity Plus: BE3C Assay for Human Leukocyte Antigen - DR isotype (HLADR) Biomarker Activity (AID 2283032). Conditions: primary human bronchial epithelial cells; actives raise or lower the signal. Put shortly:
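Human primary bronchial epithelial cells in the BE3C system were exposed to chemicals for 24 h, after which HLA-DR levels were quantified by ELISA. Activity was fitted bidirectionally, gain or loss of signal, against DMSO as negative control and baseline.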

Read-out in test [4]: Vascular cell adhesion molecule 1 (VCAM1), VCAM1 (gene 7412)
Put plainly: BSK_4H_VCAM1: BioMAP Diversity Plus: 4H Assay for Vascular cell adhesion molecule 1 (VCAM1) Biomarker Activity (AID 2283033).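 As to outcome: cell-surface VCAM-1 protein measured by ELISA.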 The conditions noted are these: primary human endothelial cells (HUVEC); actives raise or lower the signal. The essentials:
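Primary human umbilical vein endothelial cells were exposed to chemicals for 24 h, after which VCAM-1 was quantified by ELISA. Responses were fitted bidirectionally against DMSO as negative control and activity baseline.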

Read-out in test [5]: Interferon-gamma inducible Protein 10 (IP10), CXCL10 (gene 3627)
Put plainly: BSK_BE3C_IP10: BioMAP Diversity Plus: BE3C Assay for Interferon-gamma inducible Protein 10 (IP10) Biomarker Activity (AID 2283034). Conditions: primary human bronchial epithelial cells; actives raise or lower the signal. Put shortly: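 Human primary bronchial epithelial cells were exposed to chemicals for 24 hours, after which IP-10 levels were measured by ELISA. Data were fitted bidirectionally against DMSO, which served as the negative control and activity baseline.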

Read-out in test [6]: Monokine induced gamma interferon (MIG), CXCL9 (gene 4283)
Put plainly: BSK_BE3C_MIG: BioMAP Diversity Plus: BE3C Assay for Monokine induced gamma interferon (MIG) Biomarker Activity (AID 2283035).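 As to outcome: MIG protein measured by ELISA in BE3C cultures after 24 h of dosing.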 Conditions: primary human bronchial epithelial cells; actives raise or lower the signal. The essentials:
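ELISA read-out of MIG in human lung bronchial epithelial primary cultures, 24 h post-dosing. Bidirectional curve fit vs DMSO baseline.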

Read-out in test [7]: Transforming growth factor beta 1 (TGFb1), TGFB1 (gene 7040)
Nature of the test: BSK_BE3C_TGFb1: BioMAP Diversity Plus: BE3C Assay for Transforming growth factor beta 1 (TGFb1) Biomarker Activity (AID 2283036). Conditions: primary human bronchial epithelial cells; actives raise or lower the signal. Put shortly: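 Human primary bronchial epithelial cells (BE3C system) were dosed with chemical and TGF-b1 levels measured by ELISA at 24 h. Activity was fitted bidirectionally relative to DMSO negative control as baseline.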

Read-out in test [8]: Plasminogen activator inhibitor-1 (PAI1), SERPINE1 (gene 5054)
Put plainly: BSK_BE3C_PAI1: BioMAP Diversity Plus: BE3C Assay for Plasminogen activator inhibitor-1 (PAI1) Biomarker Activity (AID 2283037). Conditions: primary human bronchial epithelial cells; actives raise or lower the signal. Put shortly:
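Human primary bronchial epithelial cells were exposed to chemical for 24 h, then PAI-1 was quantified by ELISA. Activity was fitted bidirectionally relative to the DMSO negative control baseline.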

Read-out in test [9]: urokinase plasminogen activator (uPA), PLAU (gene 5328)
Nature of the test: BSK_BE3C_uPA: BioMAP Diversity Plus: BE3C Assay for urokinase plasminogen activator (uPA) Biomarker Activity (AID 2283038).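 As to outcome: uPA protein level quantified by ELISA in cell cultures; uPA read one day after compound addition.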 Conditions: primary human bronchial epithelial cells; actives raise or lower the signal. The essentials:
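ELISA read-out of uPA in human lung primary bronchial epithelial cultures, 24 h post-dosing. Gain or loss of signal fitted bidirectionally relative to DMSO baseline; cytotoxicity checked in parallel cultures via SRB total protein stain.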

Read-out in test [10]: Urokinase-type plasminogen activator receptor (uPAR), PLAUR (gene 5329)
Nature of the test: BSK_BE3C_uPAR: BioMAP Diversity Plus: BE3C Assay for Urokinase-type plasminogen activator receptor (uPAR) Biomarker Activity (AID 2283039).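 Also: cells exposed to compound for one day before measurement.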 Conditions: primary human bronchial epithelial cells; actives raise or lower the signal. Put shortly: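 Primary human bronchial epithelial cells were dosed with chemical and harvested 24 h later; uPAR was quantified by ELISA. Activity was fitted bidirectionally against DMSO as negative control and baseline.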

For `CN(C)[C@@H]1C(=O)C(C(N)=O)=C(O)[C@@]2(O)C(=O)C3=C(O)c4c(O)cccc4[C@@](C)(O)[C@H]3[C@H](O)[C@@H]12`, the outcome in test [1], in test [2], in test [3], in [4], in test [5] and in [6] was inactive. Moreover, the outcome in test [7], in test [8], in [9] and in test [10] was inactive. For the same molecule, the AC50 – broadly, the concentration giving half of the maximal activity seen – in test [8] is 3.97 µM (active).

Consider `CCc1cnc(C2=NC(C)(C(C)C)C(=O)N2)c(C(=O)O)c1` (centres undefined), for which the outcome in test [1], in test [3], in [4], in [5], in test [6] and in test [7] was inactive. Also, the outcome in [8] and in test [9] was inactive.

For `CCCCSP(=O)(SCCCC)SCCCC`, the outcome in test [1], in test [4], in [5], in test [6], in test [7] and in [8] was inactive. In addition, the result in test [9] and in test [10] was inactive. For the same molecule, the AC50 in [3] was 20 µM (active).

`O=c1ccc(=O)[nH][nH]1`: the outcome in test [1], in test [2], in [3], in test [4], in test [5] and in test [6] was inactive. In addition, the result in test [7], in test [8] and in [9] was inactive.

Turning to `COP(=O)(OC)OC(Br)C(Cl)(Cl)Br` (centres undefined), the concentration at half-maximal activity (AC50) is 27.9 µM (active) in test [1]; 31.1 µM (active) in [2]; 27.7 µM (active) in test [3]; 30.7 µM (active) in [4]; 30.3 µM (active) in test [5]; 30.8 µM (active) in test [6]. Further, the values for the AC50 in test [7], in test [8] and in test [9] were 33.1 µM (active), 27.9 µM (active) and 32 µM (active), respectively.

With `Nc1nc(N)nc(NC2CC2)n1`, the outcome in test [1], in test [3], in [4], in [5], in [6] and in [7] was inactive. Moreover, the outcome in test [8] and in [9] was inactive.

Take `CCOC(=O)CC(SP(=O)(OC)OC)C(=O)OCC` (centres undefined): the result in test [1], in [3], in test [4], in [5], in [6] and in [7] was inactive. The outcome in test [8], in [9] and in [10] was inactive.

`CCCCOC(=O)c1ccccc1C(=O)O`: the result in [1], in test [3], in test [4], in test [5], in test [6] and in test [7] was inactive. The result in test [8], in test [9] and in test [10] was inactive.

Turning to `CCOP(=S)(OCC)Oc1cc(C)nc(C(C)C)n1`, the outcome in [1], in [3], in test [4], in test [5], in test [6] and in test [7] was inactive. Moreover, the outcome in [8], in test [9] and in [10] was inactive.

For `CCc1cccc(CC)c1N(COC)C(=O)CCl`, the result in test [1], in [2], in test [6], in [7], in [8] and in [9] was inactive. For the same molecule, the outcome in test [10] was inactive. Also, the AC50 in [3] is 33.4 µM (active); in test [4], 15.3 µM (active); in test [5], 31.8 µM (active).

On to `CCC(=O)Nc1ccc(Cl)c(Cl)c1`, for which the result in [2], in test [3], in test [4], in [6], in test [8] and in test [9] was inactive. In addition, the AC50 in test [5] is 27.2 µM (active); in [7], 3.97 µM (active).

In the case of `Cc1nn(-c2cc(NS(C)(=O)=O)c(Cl)cc2Cl)c(=O)n1C(F)F`, the result in test [1], in [3], in test [4], in test [5], in test [6] and in test [7] was inactive. Besides, the result in test [8] and in [9] was inactive.

Consider `CCOP(=S)(OCC)Oc1ccc([N+](=O)[O-])cc1`, for which the outcome in test [1], in test [3], in [4], in test [5], in test [6] and in test [7] was inactive. Further, the result in [8] and in test [9] was inactive.

In the case of `CCC(CC)Nc1c([N+](=O)[O-])cc(C)c(C)c1[N+](=O)[O-]`, the result in test [1], in [3], in [5], in test [6], in test [7] and in test [8] was inactive. For the same molecule, the result in test [9] was inactive. In addition, in test [4], the AC50 is 20 µM (active).

As for `CCOP(=S)(OCC)OC(Cl)C(Cl)(Cl)Cl` (centres undefined), the result in [1], in test [3], in [4], in test [5], in test [6] and in [7] was inactive. In addition, the outcome in test [8] and in test [9] was inactive.

Take `C=C(C)[C@H]1Cc2c(ccc3c2O[C@@H]2COc4cc(OC)c(OC)cc4[C@@H]2C3=O)O1`: the AC50 in [2] is 3.97 µM (active); in [3], 6.33 µM (active); in test [4], 8.68 µM (active); in [5], 20 µM (active). Moreover, the outcome in test [6], in [7], in test [8] and in [9] was inactive.

Consider `CCOP(=O)(OCC)Oc1cc(C)nc(C(C)C)n1`, for which the result in [2], in test [3], in test [4], in test [5], in test [6] and in test [7] was inactive. The outcome in test [8], in test [9] and in test [10] was inactive.

In the case of `CCc1cccc(C)c1N(C(=O)CCl)C(C)COC` (centres undefined), the result in [2], in test [3], in test [4], in test [5], in test [6] and in test [7] was inactive. Moreover, the result in test [8], in test [9] and in [10] was inactive.

As to `CCNc1nc(Cl)nc(NC(C)(C)C#N)n1`, the result in test [3], in [4], in test [5], in test [6], in test [7] and in test [8] was inactive. Also, the result in [9] and in test [10] was inactive.

As for `CSC1=N[C@@](C)(c2ccccc2)C(=O)N1Nc1ccccc1`, the outcome in [2], in test [3], in test [5], in test [6], in test [7] and in test [8] was inactive. Moreover, the outcome in [9] and in test [10] was inactive. The AC50 in test [4] is 9.4 µM (active).

The values above are taken from PubChem BioAssay (EPA / NIEHS).
